The supplement of paper PMC7801607

What follows are compounds tested on Plasmodium falciparum NF54 stage IV/V gametocytes (assay: % inhibition of gametocyte viability (ATP bioluminescence); higher = more inhibition). Conditions: 1 µM; 24 h.
Procedure, shortened: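 In 96-well plates, compound at 1 or 5 µM was added to 30,000 density-gradient-enriched stage IV/V NF54 gametocytes per well and incubated for 24 h at 37 °C. ATP readout used the Promega BacTiter Glo bioluminescence system. Percent inhibition of gametocyte viability comes from a single run, normalised to control wells.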
With `C[C@@H](c1nc(-c2ccc(C#N)cc2)cs1)[C@](O)(Cn1cncn1)c1ccc(F)cc1F` the “% inhibition of gametocyte viability” value was 2.16%.
`O=C(Nc1ccccc1)N(Cc1cc(Br)ccc1O)c1ccc(F)cc1` was tested, and the “% inhibition of gametocyte viability” value was under 0%.
`O=C(NC1CCCc2c1[nH]c1ccc(Cl)cc21)c1ccccn1` (stereo not given) was tested, and the “% inhibition of gametocyte viability” value was under 0%.
With `O=C(CSc1nnc(Br)n1-c1ccc(C2CC2)c2ccccc12)Nc1ccc(C(=O)O)cc1Cl` the “% inhibition of gametocyte viability” value was under 0%.
With `O=C(NN1C(=O)[C@@H]2C3C=CC([C@H]4C[C@@H]34)[C@@H]2C1=O)c1ccc(C(F)(F)F)cc1` the “% inhibition of gametocyte viability” value was 1.06%.
In the case of `CO[C@@]1(NC(=O)Cc2cccs2)C(=O)N2C(C(=O)O)=C(COC(N)=O)CS[C@@H]21`, the “% inhibition of gametocyte viability” value is reported as 0.48%.
`c1ccc(-c2nnc3c4ccccc4c(N4CCNCC4)nn23)cc1` was tested, and the “% inhibition of gametocyte viability” value was under 0%.
`O=C(O)c1ccccc1Sc1ncnc2sc3c(c12)CCC3` was tested, and the “% inhibition of gametocyte viability” value was 2.23%.
With `CCNC(=O)Nc1cc2c(-c3ccnc(C)c3)ccc(CNC(=O)OC)c2cn1` the “% inhibition of gametocyte viability” value was under 0%.
In the case of `COc1c(F)c(F)cc2c(=O)c(C(=O)O)cn(C3CC3)c12`, the “% inhibition of gametocyte viability” value is reported as under 0%.
`COC1CC2CCC(C)C(O)(O2)C(=O)C(=O)N2CCCCC2C(=O)OC(C(C)CC2CCC(OCCO)C(OC)C2)CC(=O)C(C)/C=C(\C)C(O)C(OC)C(=O)C(C)CC(C)/C=C/C=C/C=C/1C` (stereo not given) was tested, and the “% inhibition of gametocyte viability” value was 2.16%.
For `O=C(Nc1nnc(-c2ccccc2)o1)c1ccc(F)cc1`, the “% inhibition of gametocyte viability” value was under 0%.
In the case of `O=C(O)C(Cc1c[nH]c2ccccc12)N1C(=O)c2ccccc2C1=O` (stereo not given), the “% inhibition of gametocyte viability” value is reported as 8.39%.
For `O=C(NCc1ncc(C(F)(F)F)cc1Cl)c1c(Cl)cccc1Cl`, the “% inhibition of gametocyte viability” value was under 0%.
For `CC(C)(C)NC(=O)[C@@H]1C[C@@H]2CCCC[C@@H]2CN1C[C@@H](O)[C@H](Cc1ccccc1)NC(=O)[C@H](CC(N)=O)NC(=O)c1ccc2ccccc2n1`, the “% inhibition of gametocyte viability” value was under 0%.
